Source: PubChem BioAssay (Broad Institute)
PAX8 inh HTS = inhibitors of PAX8 transcriptional activity in RMG-I cells; inhibition, % at 12.6 µM; RMG-I TPO-luciferase reporter, SteadyGlo, 24 h; 1.2% of 360,000 active; AID 652154;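 active means mean replicate inhibition at least 60% with every replicate also reaching 60%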;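 further: luciferase light reporting Pax8 driven TPO promoter activity; plate controls were median of neutral control wells for no effect and mitoxantrone controls for full effect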
LGR2 antag = Drosophila LGR2 receptor signaling inhibition. HEK293 LGR2, CRE-luciferase, bursicon-stimulated, 4 h. 0.35% of 380,000 active. inhibition, % at 9.99 µM;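 active means drop in luminescence signal, shown as inhibition above about 50% in the replicate tests, limit read from the data, passing the limit was not always enough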;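 further: agonist challenge used bursicon conditioned medium at about half maximal strength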
LMP1 NFkB inh = reduces LMP1-driven NF-kappaB luciferase signal | LMP1-induced NF-kappaB luciferase reporter cells, luminescence | inhibition, % at 12.5 µM | 0.69% of 350,000 active | AID 504558; in the data active means inhibition above about 41%;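 further: 0% = neutral control wells and 100% = reference inhibitor control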
TRPM1 prom inh = reduces MITF-dependent TRPM1 promoter luciferase signal; SK-MEL-5 TRPM1 promoter luciferase, 24 h; inhibition, % at 12.5 µM; 0.83% of 330,000 active;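 active means mean inhibition across replicates of 60% or more, whatever share of single replicates reaches that level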
Shn3 inh set2 = inhibitors of Schnurri-3 3'UTR reporter in osteoblasts. Clone20 osteoblast Shn3 3'UTR firefly luciferase, 24 h. inhibition, % at 12.5 µM. 0.52% of 360,000 active;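 active means mean inhibition of at least 75% with every replicate also reaching 75%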;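 further: 0% = median of neutral control wells and 100% = pilot-screen positive control compound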
EWS-Fli inh = inhibitors of EWS/Fli oncoprotein transcriptional activity; A673 NR0B1-luciferase reporter, viability-normalised; inhibition, % at 12.6 µM; 0.67% of 350,000 active;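 active means mean inhibition of at least 50% after viability correction, with every replicate also passing that limit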;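 further: firefly luciferase signal divided by Alamar Blue viability fluorescence both relative to DMSO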
* marks the source's active call; other numbers are inactive results; nt = no result shown; ! = not confirmed by another sample. Only some compounds are listed: those with a hit (about 2.2% of all), similar ones and a draw of the others.

SMILES | PAX8 inh HTS | LGR2 antag | LMP1 NFkB inh | TRPM1 prom inh | Shn3 inh set2 | EWS-Fli inh
COc1ccc(CN(C)C[C@@H]2OCCCC[C@H](C)Oc3ccc(NC(=O)Nc4ccc(F)cc4)cc3C(=O)N([C@H](C)CO)C[C@@H]2C)cc1 | 53.6 | 11.8 | nt | nt | nt | -5.0
COc1cccc(NC(=O)Nc2nc(SC)ns2)c1 | -244.4 | -0.3 | -34.7 | -99.5 | -36.7 | -119.1
CCN1CCN(Cc2ccc(NC(=O)c3ccc(C)c(NC(=O)c4ccnnc4)c3)cc2C(F)(F)F)CC1 | 7.9 | 9.3 | 25.4 | -9.3 | -16.4 | -9.4
CN1C(=O)c2cc(NC(=O)C3CCC3)ccc2OC[C@H]2O[C@H](CC(=O)NCCc3ccncc3)CC[C@H]21 | 1.0 | 4.8 | nt | nt | nt | 6.3
OCC1OC(n2ccc3c(NO)ncnc32)C(O)C1O (stereo unspecified) | nt | 92.0* | 79.8* | 95.2* | 99.1* | 49.0
COc1ccc(-c2cc3nc(C)n(N)c(=O)c3s2)cc1 | 86.1* | 100.9* | 76.2* | 78.8* | 88.6* | 89.5*
Oc1ccc(C[C@H]2CNC(=S)N2CC2CCCN2C[C@H](Cc2ccc(O)cc2)N2C[C@H](Cc3ccccc3)N(CC3CCCCCC3)C2=S)cc1 (stereo partly specified) | 90.0* | 8.1 | 1.8 | 17.7 | 20.1 | 20.4
CC(C)(C)CC(=O)Nc1nnc(C(F)(F)F)s1 | -4.3 | nt | -14.1 | 2.7 | 7.1 | nt
COc1ccc(/C=N/NC(=O)c2cc3c(OC)ccc(OC)c3[nH]2)cc1O | 49.9 | -14.5 | 6.7 | 9.1 | 40.1 | 36.0
COc1ccc(Cl)c(Cn2c(NCc3ccco3)nc3c2c(=O)n(C)c(=O)n3C)c1 | nt | 23.0 | 56.0* | 3.4 | 67.6 | nt
CCCCCC1CC1C(=O)N/N=C/c1ccc(N(C)C)cc1 (stereo unspecified) | 12.6 | nt | -13.6 | -2.9 | 89.1* | nt
O=C(CSc1nnc(Cc2cccs2)n1C1CCCCC1)N1CCN(C(=O)c2ccco2)CC1 | 73.6* | nt | -7.6 | 25.3 | 7.0 | nt
O=C(C[C@@H]1CC[C@@H]2[C@H](COC[C@@H](O)CN2C(=O)Nc2ccc(Cl)cc2)O1)NC1Cc2ccccc2C1 | nt | -11.0 | nt | nt | nt | nt
C[C@@H](O)C#Cc1ccc([C@H]2[C@@H](CO)N3CCCCN(S(=O)(=O)c4ccccc4)C[C@H]23)cc1 | -11.2 | 11.5 | nt | nt | nt | 2.5
COc1ccc(C(=O)Nc2cc(C)nn2-c2nc3ccccc3[nH]2)c(OC)c1 | -7.4 | -0.3 | -11.4 | 0.4 | 11.9 | -1.4
Cc1ccc(S(=O)(=O)Nc2ccc3c(c2)C(=O)N([C@H](C)CO)C[C@H](C)[C@H](CN(C)S(=O)(=O)c2ccc(C)cc2)O3)cc1 | 7.4 | 2.5 | nt | nt | nt | -4.5
C[C@@H]1CC=C[C@H]2[C@H]1C(=O)N(Cc1ccccc1)[C@H]2c1cccc([N+](=O)[O-])c1 | -21.7 | nt | -4.6 | -7.6 | 86.6* | 14.8
C[C@@H]1CN([C@H](C)CO)C(=O)c2cc(NC(=O)Nc3ccc(C(F)(F)F)cc3)ccc2O[C@@H](C)CCCCO[C@@H]1CN(C)Cc1ccc(Cl)c(Cl)c1 | 86.0* | -7.1 | nt | nt | nt | 4.9
CNC(=O)C[C@@H]1CC[C@H]2[C@@H](COc3ccc(NC(=O)c4ccc5c(c4)OCO5)cc3C(=O)N2C)O1 | -13.5 | -2.3 | nt | nt | nt | -9.3
C[C@@H]1CCCCO[C@H](CN(C)Cc2ccc(Cl)c(Cl)c2)[C@@H](C)CN([C@H](C)CO)C(=O)c2cc(NS(=O)(=O)c3ccccc3)ccc2O1 | -25.4 | 0.8 | nt | nt | nt | 0.3
O=c1oc2ccccc2c(O)c1/C=N/c1ncccn1 | nt | nt | -12.1 | 11.5 | 26.5 | nt
C[C@H]1CN([C@@H](C)CO)C(=O)c2cc(C#Cc3cccnc3)cnc2O[C@H]1CN(C)C(=O)CN(C)C | -20.3 | -5.7 | nt | nt | nt | -11.4
COCC#Cc1cnc2c(c1)C(=O)N([C@H](C)CO)C[C@H](C)[C@H](CN(C)C(=O)C1CC1)O2 | nt | -4.4 | nt | nt | nt | 6.4
